# Data taken from PubChem BioAssay AID1159580 (chemical genetic matrix, 2015).
# Hit rate of the full screen: of about 5,500 compounds, about 2,000 (36%) were called active. About 18% were inconclusive and are not listed. The list shows a part of the results. Unmarked numbers belong to inactive results. Cut-off read from the data, not from the text of the source: active = normalized growth mostly below about 0.91 (no sharp cut-off); inconclusive = no clear call, values can overlap the other calls; inactive = mostly above about 0.92.
# Assay: chemical genetic growth profiling, strain panel (AID 1159580);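 note: tested at 20 µM; growth read once vehicle control cultures reached saturation at 30 °C; 1 = growth at the plate median or of vehicle wells; lower values mean less growth of the strain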
# Details: growth OD
# [1] = S. cerevisiae deletion strains, locus YDL101C, strain DUN1, active compounds read low
# [2] = S. cerevisiae deletion strains, locus YHR030C, strain SLT2, active compounds read low
# [3] = S. cerevisiae deletion strains, locus YAL013W, strain DEP1, active compounds read low
# [4] = S. cerevisiae deletion strains, locus YBR229C, strain ROT2, active compounds read low
# [5] = S. cerevisiae deletion strains, locus YCL061C, strain MRC1, active compounds read low
# [6] = S. cerevisiae deletion strains, locus YDR150W, strain NUM1, active compounds read low
# [7] = S. cerevisiae deletion strains, locus YEL061C, strain CIN8, active compounds read low
# [8] = S. cerevisiae deletion strains, locus YGR078C, strain PAC10, active compounds read low
# [9] = S. cerevisiae deletion strains, locus YHR087W, strain rtc3, active compounds read low
# [10] = S. cerevisiae deletion strains, locus YJR043C, strain POL32, active compounds read low
# [11] = S. cerevisiae deletion strains, locus YJR075W, strain HOC1, active compounds read low
# [12] = S. cerevisiae deletion strains, locus YLR039C, strain RIC1, active compounds read low
# [13] = S. cerevisiae deletion strains, locus YLR058C, strain SHM2 (second series), active compounds read low
# [14] = S. cerevisiae deletion strains, locus YLR085C, strain ARP6, active compounds read low
# [15] = S. cerevisiae deletion strains, locus YLR262C, strain YPT6, active compounds read low
# [16] = S. cerevisiae deletion strains, locus YML094W, strain GIM5, active compounds read low
# [17] = S. cerevisiae deletion strains, locus YMR219W, strain ESC1, active compounds read low
# [18] = S. cerevisiae deletion strains, locus YMR263W, strain SAP30, active compounds read low
# [19] = S. cerevisiae deletion strains, locus YNL153C, strain GIM3, active compounds read low
# [20] = S. cerevisiae deletion strains, locus YNL298W, strain CLA4 (second series), active compounds read low
# [21] = S. cerevisiae deletion strains, locus YNL322C, strain KRE1, active compounds read low
# [22] = S. cerevisiae deletion strains, locus YNR030W, strain Alg12, active compounds read low
# [23] = S. cerevisiae deletion strains, locus YPL241C, strain CIN2, active compounds read low
# [24] = S. cerevisiae deletion strains, locus YPR135W, strain CTF4, active compounds read low
smiles,measurement,setting,value
O=C(Nc1ccc(Cl)cc1)SCc1c(Cl)cccc1Cl,normalized growth,"S. cerevisiae deletion strains, locus YAR019C, strain CDC15, active compounds read low",0.985
same,normalized growth,"S. cerevisiae deletion strains, locus YBL105C, strain PKC1, active compounds read low",0.976
same,normalized growth,"S. cerevisiae deletion strains, locus YBR135W, strain CKS1, active compounds read low",0.984
same,normalized growth,"S. cerevisiae deletion strains, locus YBR136W, strain MEC1, active compounds read low",0.967
same,normalized growth,"S. cerevisiae deletion strains, locus YBR160W, strain CDC28, active compounds read low",0.988
same,normalized growth,"S. cerevisiae deletion strains, locus YDL017W, strain CDC7, active compounds read low",0.976
same,normalized growth,"S. cerevisiae deletion strains, locus YDL028C, strain MPS1, active compounds read low",0.987
same,normalized growth,[1],0.974
same,normalized growth,"S. cerevisiae deletion strains, locus YDL108W, strain KIN28, active compounds read low",0.959
same,normalized growth,"S. cerevisiae deletion strains, locus YDL132W, strain cdc53, active compounds read low",0.999
same,normalized growth,"S. cerevisiae deletion strains, locus YDL214C, strain PRR2, active compounds read low",0.786
same,normalized growth,"S. cerevisiae deletion strains, locus YDR052C, strain DBF4, active compounds read low",0.974
same,normalized growth,"S. cerevisiae deletion strains, locus YDR054C, strain cdc34, active compounds read low",0.953
same,normalized growth,"S. cerevisiae deletion strains, locus YDR226W, strain ADK1, active compounds read low",0.969
same,normalized growth,"S. cerevisiae deletion strains, locus YDR477W, strain SNF1, active compounds read low",0.83
same,normalized growth,"S. cerevisiae deletion strains, locus YER123W, strain YCK3, active compounds read low",0.659
same,normalized growth,"S. cerevisiae deletion strains, locus YER133W, strain GLC7, active compounds read low",0.834
same,normalized growth,"S. cerevisiae deletion strains, locus YFL009W, strain cdc4, active compounds read low",1
same,normalized growth,"S. cerevisiae deletion strains, locus YFL029C, strain CAK1, active compounds read low",0.975
same,normalized growth,"S. cerevisiae deletion strains, locus YFR003C, strain YPI1, active compounds read low",0.972
same,normalized growth,"S. cerevisiae deletion strains, locus YFR019W, strain FAB1, active compounds read low",0.747 (active)
same,normalized growth,"S. cerevisiae deletion strains, locus YFR028C, strain CDC14, active compounds read low",0.988
same,normalized growth,"S. cerevisiae deletion strains, locus YGR040W, strain KSS1, active compounds read low",0.808
same,normalized growth,"S. cerevisiae deletion strains, locus YGR052W, strain FMP48, active compounds read low",0.765
same,normalized growth,"S. cerevisiae deletion strains, locus YGR092W, strain DBF2, active compounds read low",0.763
same,normalized growth,[2],0.793 (active)
same,normalized growth,"S. cerevisiae deletion strains, locus YHR079C, strain IRE1, active compounds read low",0.748
same,normalized growth,"S. cerevisiae deletion strains, locus YHR082C, strain KSP1, active compounds read low",0.787
same,normalized growth,"S. cerevisiae deletion strains, locus YHR205W, strain SCH9, active compounds read low",0.919
same,normalized growth,"S. cerevisiae deletion strains, locus YIL147C, strain SLN1, active compounds read low",0.973
same,normalized growth,"S. cerevisiae deletion strains, locus YJL095W, strain BCK1, active compounds read low",0.745
same,normalized growth,"S. cerevisiae deletion strains, locus YJL128C, strain PBS2, active compounds read low",0.92
same,normalized growth,"S. cerevisiae deletion strains, locus YJL157C, strain FAR1, active compounds read low",0.76
same,normalized growth,"S. cerevisiae deletion strains, locus YJR016C, strain ILV3, active compounds read low",0.995
same,normalized growth,"S. cerevisiae deletion strains, locus YJR066W, strain TOR1 (second series), active compounds read low",0.746
same,normalized growth,"S. cerevisiae deletion strains, locus YJR066W, strain TOR1, active compounds read low",0.788
same,normalized growth,"S. cerevisiae deletion strains, locus YKL048C, strain ELM1, active compounds read low",0.891
same,normalized growth,"S. cerevisiae deletion strains, locus YKL067W, strain YNK1, active compounds read low",0.8
same,normalized growth,"S. cerevisiae deletion strains, locus YKL101W, strain HSL1, active compounds read low",0.83
same,normalized growth,"S. cerevisiae deletion strains, locus YKL193C, strain SDS22, active compounds read low",0.973
same,normalized growth,"S. cerevisiae deletion strains, locus YKL203C, strain TOR2, active compounds read low",0.891
same,normalized growth,"S. cerevisiae deletion strains, locus YLR113W, strain HOG1, active compounds read low",0.728 (active)
same,normalized growth,"S. cerevisiae deletion strains, locus YLR133W, strain CKI1, active compounds read low",0.816
same,normalized growth,"S. cerevisiae deletion strains, locus YLR403W, strain SFP1, active compounds read low",0.897
same,normalized growth,"S. cerevisiae deletion strains, locus YML070W, strain DAK1, active compounds read low",0.783
same,normalized growth,"S. cerevisiae deletion strains, locus YMR001C, strain CDC5, active compounds read low",0.971
same,normalized growth,"S. cerevisiae deletion strains, locus YMR205C, strain PFK2 (second series), active compounds read low",0.836
same,normalized growth,"S. cerevisiae deletion strains, locus YMR277W, strain FCP1, active compounds read low",0.975
same,normalized growth,"S. cerevisiae deletion strains, locus YNL006W, strain LST8, active compounds read low",0.989
same,normalized growth,"S. cerevisiae deletion strains, locus YNL020C, strain ARK1, active compounds read low",0.771
same,normalized growth,"S. cerevisiae deletion strains, locus YNL161W, strain CBK1, active compounds read low",0.974
same,normalized growth,"S. cerevisiae deletion strains, locus YNL183C, strain NPR1, active compounds read low",0.821
same,normalized growth,"S. cerevisiae deletion strains, locus YNL207W, strain RIO2, active compounds read low",0.955
same,normalized growth,"S. cerevisiae deletion strains, locus YNL222W, strain SSU72, active compounds read low",0.979
same,normalized growth,"S. cerevisiae deletion strains, locus YNL307C, strain MCK1 (second series), active compounds read low",0.721
same,normalized growth,"S. cerevisiae deletion strains, locus YOL078W, strain AVO1, active compounds read low",0.977
same,normalized growth,"S. cerevisiae deletion strains, locus YOL136C, strain PFK27, active compounds read low",0.761
same,normalized growth,"S. cerevisiae deletion strains, locus YOR061W, strain CKA2, active compounds read low",0.756
same,normalized growth,"S. cerevisiae deletion strains, locus YOR119C, strain RIO1, active compounds read low",0.905
same,normalized growth,"S. cerevisiae deletion strains, locus YOR231W, strain MKK1, active compounds read low",0.831
same,normalized growth,"S. cerevisiae deletion strains, locus YOR329C, strain SCD5, active compounds read low",0.979
same,normalized growth,"S. cerevisiae deletion strains, locus YPL031C, strain PHO85, active compounds read low",0.778
same,normalized growth,"S. cerevisiae deletion strains, locus YPL153C, strain RAD53, active compounds read low",0.798
same,normalized growth,"S. cerevisiae deletion strains, locus YPL204W, strain HRR25, active compounds read low",0.813
same,normalized growth,"S. cerevisiae deletion strains, locus YPL209C, strain IPL1, active compounds read low",0.972
same,normalized growth,"S. cerevisiae deletion strains, locus YPL256C, strain CLN2, active compounds read low",0.811 (active)
same,normalized growth,"S. cerevisiae deletion strains, locus YPR025C, strain CCL1, active compounds read low",0.988
same,normalized growth,"S. cerevisiae deletion strains, locus YPR106W, strain ISR1, active compounds read low",0.963
same,normalized growth,"S. cerevisiae deletion strains, locus YPR111W, strain DBF20, active compounds read low",0.961
same,normalized growth,"S. cerevisiae deletion strains, strain NNK1, active compounds read low",0.954
same,normalized growth,"S. cerevisiae deletion strains, strain TSCII, active compounds read low",0.978
Cn1c(CSCC(=O)Nc2ccccc2)n[nH]c1=S,normalized growth,[3],1.01
same,normalized growth,[4],1.01
same,normalized growth,[5],1.02
same,normalized growth,[1],1.02
same,normalized growth,[6],1.02
same,normalized growth,[7],1
same,normalized growth,[8],0.999
same,normalized growth,[2],1.09
same,normalized growth,[9],1.01
same,normalized growth,[10],1.02
same,normalized growth,[11],0.991
same,normalized growth,[12],1
same,normalized growth,[13],1
same,normalized growth,[14],0.966
same,normalized growth,[15],1.01
same,normalized growth,[16],0.994
same,normalized growth,[17],0.993
same,normalized growth,[18],1.02
same,normalized growth,"S. cerevisiae deletion strains, locus YNL128W, strain TEP1, active compounds read low",0.994
same,normalized growth,[19],1.02
same,normalized growth,[20],1.03
same,normalized growth,[21],0.99
same,normalized growth,[22],1
same,normalized growth,"S. cerevisiae deletion strains, locus YPL055C, strain LGE1, active compounds read low",1.03
same,normalized growth,[23],1
same,normalized growth,[24],1.07
same,normalized growth,"S. cerevisiae strains, strain wild type, active compounds read low",0.981
N#C/C(NCc1cccs1)=C(\C#N)NCc1c(F)cccc1Cl,normalized growth,[3],0.958
same,normalized growth,[4],0.977
same,normalized growth,[5],0.97
same,normalized growth,[1],0.979
same,normalized growth,[6],0.899
same,normalized growth,[7],0.998
same,normalized growth,[8],0.973
same,normalized growth,[2],0.919
same,normalized growth,[9],0.991
same,normalized growth,"S. cerevisiae deletion strains, locus YJL187C, strain SWE1, active compounds read low",1
same,normalized growth,[10],0.988
same,normalized growth,[11],0.97
same,normalized growth,[12],0.939
same,normalized growth,[13],0.972
same,normalized growth,[14],0.957
same,normalized growth,[15],0.969
same,normalized growth,[16],0.964
same,normalized growth,[17],0.986
same,normalized growth,[18],0.947
same,normalized growth,"S. cerevisiae deletion strains, locus YMR307W, strain GAS1, active compounds read low",0.919
same,normalized growth,[19],0.993
same,normalized growth,[20],0.959
same,normalized growth,[21],0.969
same,normalized growth,[22],0.964
same,normalized growth,"S. cerevisiae deletion strains, locus YOL006C, strain TOP1, active compounds read low",1.01
same,normalized growth,[23],0.973
same,normalized growth,[24],0.962
